# Source: PubChem (National Center for Advancing Translational Sciences (NCATS))
# Sm TGR inh = qHTS Assay for the Inhibitors of Schistosoma Mansoni Peroxiredoxins; purified TGR, DTNB reduction, TNB absorbance 405 nm; Potency, µM (titrated, usually from 114 µM), without a hit: top-dose activity change, negative = inhibition, usual class: inhibitors; hit rate 3% among 360,000; also: nearly all actives have a fitted effect of over 60% in size
#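 TGR 20 nM + NADPH 100 uM (dispensed conc.), cpd preinc 15 min RT; start with NADPH (500 uM addition) then DTNB (15 mM addition). Kinetic TNB absorbance, 405 nm filter. Four-parameter Hill fit across titration.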
# AmpC no deterg = qHTS Inhibitors of AmpC Beta-Lactamase (assay without detergent). Potency, µM (series often up to 57.1 µM), for inactives: at the top dose activity change, negative = inhibition, usual class: inhibitors. AmpC nitrocefin hydrolysis, absorbance 480 nm, 0.0001% Triton. P00811. hit rate 0.52% among 330,000;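 also: plate controls were no compound for no effect and no enzyme for full effect; nearly all actives have a fitted effect of over 20% in size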
# Target sequence (P00811 whole entry, looked up): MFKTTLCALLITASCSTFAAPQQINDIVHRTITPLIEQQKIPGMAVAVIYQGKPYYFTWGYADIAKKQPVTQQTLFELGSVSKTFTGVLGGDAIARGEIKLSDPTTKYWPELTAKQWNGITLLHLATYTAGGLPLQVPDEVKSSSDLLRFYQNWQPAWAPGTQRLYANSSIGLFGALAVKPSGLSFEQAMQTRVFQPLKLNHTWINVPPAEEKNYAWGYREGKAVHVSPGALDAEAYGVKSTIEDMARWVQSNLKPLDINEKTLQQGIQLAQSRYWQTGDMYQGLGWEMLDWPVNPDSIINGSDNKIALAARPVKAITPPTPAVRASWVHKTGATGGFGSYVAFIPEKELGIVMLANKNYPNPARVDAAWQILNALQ
#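 20 mM phosphate pH 7.0 + 0.01% (detergent screen) or 0.0001% Triton X-100; 5.3 nM AmpC reagent; cpd preinc 15 min RT; nitrocefin (800 uM stock) to start; A480 q20 s × 4 min; Activity was normalised to no-enzyme and no-compound control wells.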
# AMA1 RON2 block = qHTS for Inhibitors of AMA1-RON; Towards Development of Antimalarial Drug Lead: Primary Screen; Plasmodium falciparum AMA1 (3D7) - RON2 peptide interaction; hit rate 0.2% among 360,000; Potency, µM (titrated, usually from 58.2 µM), for the others: top-dose activity change, negative = inhibition, actives largely listed as inhibitors; AlphaScreen AMA1-biotinylated RON2 peptide binding; AID 720542, 2013;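 also: 0% = vehicle wells and -100% = peptide control; nearly all actives have a fitted effect of over 45% in size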
#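 AMA1 (3D7) with his tag at 25 nM final met compounds first, then biotinylated RON2 peptide at 25 nM; detection used donor plus acceptor beads, 10 µg/mL apiece, read by AlphaScreen after 30 min at room temperature.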
# FMDV inh = High Throughput Screening for Foot and Mouth Disease Virus Antivirals; FMDV antiviral cell-based qHTS; AID 1159524, 2015; Potency, µM (highest dose often 57.9 µM), without a hit: at the highest dose activity change, negative = inhibition, usual class: inhibitors; hit rate 1.2% among 410,000; calls by dose curve; tested in HEK293T cells; also: read-out not given here; nearly all actives have a fitted effect of over 45% in size
# AmpC detergent = qHTS Inhibitors of AmpC Beta-Lactamase (assay with detergent); P00811; AmpC hydrolysis of nitrocefin, absorbance 480 nm, 0.01% Triton; Potency, µM (series often up to 114 µM), for the others: at the top dose activity change, negative = inhibition, most hits filed as inhibitors; hit rate 0.041% among 370,000; AID 485294, 2010;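 also: 0% = no-compound wells and -100% = no-enzyme wells; nearly all actives have a fitted effect of over 25% in size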
#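 AmpC (5.3 nM in the dispensed reagent) in 20 mM phosphate pH 7.0 with 0.01% (detergent screen) or 0.0001% Triton X-100 was preincubated with compounds for 15 min at room temperature. Nitrocefin was then added from an 800 uM solution, and hydrolysis was followed at 480 nm.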
# Numbers without * were called inactive; ? = inconclusive; nt = no result shown; [ ] = remark or other dose. Sampled rows, rich in hits. Any-hit rate of the full collection: about 4.1%. Unless noted, calls follow the shape of the dose curve; as a rule, active = well fitted curve in the direction sought with a large enough effect; inconclusive = small, poorly fitted or top-dose-only effect, or another doubt; inactive = no such curve, though single readings can be large; an effect the other way counts as inactive or inconclusive. Unless noted, % is scaled to controls: 0 for no effect and ±100 for the full control effect; potency is read from the fitted curve at half-maximal effect.
SMILES,Sm TGR inh,AmpC no deterg,AMA1 RON2 block,FMDV inh,AmpC detergent
Cc1cccc(C)c1NC(=O)Cn1c(=O)n(CCC(=O)NCc2ccc3c(c2)OCO3)c(=O)c2sccc21,-3%,nt,nt,11%,13%
O=C(CSc1n[nH]c(-c2ccccc2)n1)N1CCN(c2ccccc2F)CC1,0%,nt,nt,-10%,-9%
CN1CCCC(CC2c3ccccc3Sc3ccccc32)C1 (centres undefined),-2%,27%,-14%,40µM*,-2%
COc1ccc(CN2CCC(n3cc(C(=O)N4CCCC4)nn3)CC2)c(OC)c1C,nt,nt,nt,-13%,nt
COc1ccc(CNC(=O)c2cnc(N3CCCC3)nc2C)c(OC)c1,5%,nt,nt,-1%,-4%
COc1ccc(-n2cc(-c3ccccc3)nc2SCC(=O)Nc2ccccc2)cc1Cl,-5%,nt,nt,-2%,12%
Cc1cc2cc(C=C(C#N)C#N)c(Cl)nc2cc1C,3.2µM*,-27%,4%,?,-12%
COc1cc2cc(CN(Cc3nnnn3Cc3ccco3)C3CCCCC3)c(=O)[nH]c2cc1OC,13µM*,115%,-3%,-24%,?
Cc1ccc(-c2nn(-c3ccccc3)cc2C2SCC(=O)N2Cc2ccccc2)o1 (centres undefined),11µM*,-2%,-20%,?,-7%
CCc1cccc(CC)c1N(COC)C(=O)Cn1cnc2ccccc21,-3%,76%,9%,14%,2%
COc1cccc(CN(C(=O)c2oc3ccc(Br)cc3c2C)C2CCS(=O)(=O)C2)c1 (centres undefined),2%,nt,nt,?,-10%
O=C(CSc1nnc2ccc(-c3ccco3)nn12)Nc1ccccc1F,11µM*,-13%,-6%,-5%,?
Cc1nc2nc(-c3ccc(Cl)cc3Cl)nn2c(C)c1CCC(=O)Nc1ccc(F)cc1,-4%,nt,nt,-10%,-1%
Cc1ccc(C(=O)Nc2cccc(C(=O)OCc3cc(=O)n4c5c(sc4n3)CCCC5)c2)cc1,1%,nt,nt,-19%,13%
O=S(=O)(c1ccccc1)c1nnn2c1nc(NCc1ccccc1)c1sccc12,0%,nt,nt,-15%,10%
Cc1ccc(C)c(N2CCN(C(=O)C3CCN(c4nnc(N5CCCC5=O)s4)CC3)CC2)c1,-1%,96%,-11%,25µM*,-14%
Cc1nc2ccn(Cc3ccco3)c(=O)c2cc1C(=O)NCc1ccccc1,-10%,nt,nt,4%,5%
CC(NS(C)(=O)=O)C(c1cccs1)N1CCN(C)CC1 (centres undefined),0%,-8%,13%,13%,-1%
Oc1cc2c(cc1CN1CCN(c3ccccc3)CC1)CCC2,4%,-24%,28%,3%,-15%
COc1ccc([C@]23Cc4cc(OC)c(OC)cc4C(O2)c2c(cc(C)oc2=O)O3)cc1,7.1µM*,60%[11.4 µM],nt,nt,?
Cc1ccc(CSCC(=O)N(C)CC(=O)Nc2ccc(Br)cc2C)cc1,50µM*,2%,-16%,-13%,-11%
O=[N+]([O-])c1ccccc1NC(=S)N/N=C/c1ccc(O)c(O)c1,-22%,4.5µM*,77%,-17%,-2%
Cc1ccc(-c2nnc(Nc3ccc(Br)cc3)c3ccccc23)cc1S(=O)(=O)N1CCCCC1,3%,nt,nt,-12%,10%
CC(C)N1C(=O)S/C(=C/c2ccc3c(c2)n(C)c(=O)n3C)C1=O,7%,-28%,7%,16%,1%
CCOC(=O)c1ccc(N2C(=O)c3n[nH]c(-c4ccco4)c3C2c2ccc([N+](=O)[O-])cc2)cc1 (centres undefined),-1%,-15%,0%,?,-6%
SMILES,Sm TGR inh,AmpC no deterg,AMA1 RON2 block,FMDV inh,AmpC detergent
COc1cc(C2Nc3ccccc3-c3nnc(SCc4ccc(Cl)cc4)nc3O2)ccc1OCC(=O)O (centres undefined),-2%,nt,nt,13%,0%
NS(=O)(=O)c1ccc(Sc2nc3ccccc3s2)c([N+](=O)[O-])c1,45µM*,-44%,-28%,?,3%
COc1cccc(/C=N/Nc2ncccc2[N+](=O)[O-])c1OC,-3%,0%,30%,7.1µM*,-1%
O=C(Nc1ccc(OC(F)F)c(Cl)c1)Nc1ccc2c(c1)OCO2,-7%,-46%,2%,-9%,?
Clc1ccc(C2=Nn3c(nnc3-c3cccs3)SC2)cc1,79µM*,-17%,18%,-24%,-1%
CCc1c(C)sc2c1CCN(C(=O)Nc1ccccc1C(F)(F)F)C2c1ccccc1 (centres undefined),9%,nt,nt,-21%,2%
Cc1nc(C)c(C(=O)N2CCc3c(cnc(C)c3CNC(=O)c3cncs3)C2)s1,nt,nt,nt,-8%,nt
O=C(O)c1ccc(NC2CC(=O)N(Cc3ccccc3)C2=O)cc1 (centres undefined),28µM*,-7%,5%,6%,-4%
CCOc1ccc(Sc2cc(C(=O)NCCc3ccc(OC)c(OC)c3)c3ccccc3n2)cc1,8%,nt,nt,14µM*,7%
COC1OC(COC(=O)c2ccccc2)C(OC(=O)c2ccccc2)C1OC(=O)c1ccccc1 (centres undefined),0%,-2%,1%,-20%,-6%
N#CCC(=O)Nc1ccc(C(=O)NCCC(c2ccccc2)c2ccccc2)cc1,-4%,7.9µM*,5%,-27%,-3%
CCOc1ccc2[nH]c(=O)c(CN(Cc3nnnn3Cc3ccco3)C3CCCCC3)cc2c1,5.6µM*,22%,-2%,-23%,18%
O=C(CCS(=O)(=O)c1nc(-c2cccs2)cc(C(F)(F)F)n1)Nc1cc(Br)ccc1O,18µM*,nt,nt,14µM*,4%
COCc1c(C(=O)N2CCN(c3ccccc3O)CC2)cnn1-c1nccc(-c2cccs2)n1,nt,nt,nt,-17%,nt
O=C1CC(NCc2ccc(F)cc2)C(=O)N1c1ccccc1 (centres undefined),nt,-13%,7%,-10%,4%
O=C(c1ccc(F)cc1)C(CN1CCOCC1)c1ccccc1 (centres undefined),-16%,-14%,-4%,8.9µM*,-10%
CC1(c2nnnn2Cc2ccccc2)CCC(=O)N1CCc1ccccc1F (centres undefined),nt,nt,-9%,-5%,nt
NS(=O)(=O)c1cccc(NC(=O)c2cc(-c3cccs3)nc3ccccc23)c1,-6%,18µM*,-10%,-12%,10%
Cc1ccc2c(c1)COc1c3ccc(C(=O)NCC4CC4)cc3nn1-2,3%,-8%,-5%,7%,1%
O=C(CCc1cn(Cc2ccc(F)cc2)c2ccccc12)NCCc1ccc(Cl)cc1,8%,nt,nt,-9%,24%
